{
  "source": "PubChem BioAssay AID504592",
  "about": "(Broad Institute, 2011)",
  "note": "Out of some 1,100 compounds screened, about 540 (49%) were called active. Not shown: some 5% with an inconclusive outcome. No stated cut-off is given here; in the data, active means inhibition above about 54%; inconclusive means no clear call, values can overlap the other calls; inactive means below that. So high a share suggests a set chosen from earlier hits. Not all results are given here.",
  "data": [
    {"assay": "prion 5' UTR mRNA inhibition, cherry-pick retest (AID 504592)", "settings": "cell-based prion protein 5' UTR reporter, plate reader; at 2.5 µM; active compounds read high", "values": [
      {"smiles": "Cc1ccc(/C=N/NC(=O)COc2ccccc2-c2ccccc2)cc1", "inhibition": "87.8% (active)"},
      {"smiles": "CCn1c(=O)c(=O)[nH]c2c(=O)oc3ccc(S(=O)(=O)Nc4ccc(OC)cc4)cc3c21", "inhibition": "-6.15% (inactive)"},
      {"smiles": "CC(=O)c1ccc(Oc2cc(C)nc(-n3nc(C)cc3C)n2)cc1", "inhibition": "83.7% (active)"},
      {"smiles": "C=CCOc1ccc(/C=C2\\SC(=S)N(CCC(=O)O)C2=O)cc1", "inhibition": "61.2% (active)"},
      {"smiles": "C/C(=N\\NC(=O)c1cc2c(s1)CCC(C)C2)c1cccnc1", "note": "(stereo unspecified)", "inhibition": "-16.9% (inactive)"},
      {"smiles": "CC(C)(C)c1ccc(Oc2ccc(N)cc2)cc1", "inhibition": "85.6% (active)"},
      {"smiles": "O=c1oc2ccccc2cc1-c1cn(-c2ccccc2)c(=S)[nH]1", "inhibition": "86.9% (active)"},
      {"smiles": "CC(C)(C)C1CCc2c(sc3nc(SCC(N)=O)nc(N)c23)C1", "note": "(stereo unspecified)", "inhibition": "-25.3% (inactive)"},
      {"smiles": "CN(NC(=O)c1ccccc1F)c1nc(C(F)(F)F)nc2ccccc12", "inhibition": "86.4% (active)"},
      {"smiles": "C=CCn1c(C)cc(C2=NNC(=NCC)SC2)c1C", "inhibition": "95.3% (active)"},
      {"smiles": "CCC(C)(O)C(=O)OC1C(=O)OC2CC3C(C)=CC(=O)C(O)C3(C)C3C4(O)OCC23C1C(C)C4O", "note": "(stereo unspecified)", "inhibition": "83% (active)"},
      {"smiles": "O=C(C1=C[C@H](c2coc3ccccc3c2=O)C[C@H](OCc2ccc(CO)cc2)O1)N1CCN(Cc2ccccc2)CC1", "inhibition": "-63.6% (inactive)"},
      {"smiles": "COc1ccc(C(=O)Nc2ccccc2C(=O)N/N=C/c2ccc(O)c(OC)c2)cc1", "inhibition": "71.2% (active)"},
      {"smiles": "CSc1nc(-c2ccccc2)nc(C(Cl)Cl)n1", "inhibition": "89.8% (active)"},
      {"smiles": "Cc1cc(NC(=O)/C=C/C(=O)N(CC(=O)NC2CCCC2)c2ccc(F)cc2)no1", "inhibition": "15.5% (inactive)"},
      {"smiles": "Cc1ccc(-c2cn3cc(C)ccc3n2)cc1", "inhibition": "89.9% (active)"},
      {"smiles": "NC(=O)c1ccc(NC(=O)COC(=O)c2ccc([N+](=O)[O-])cc2)cc1", "inhibition": "91.9% (active)"},
      {"smiles": "COc1ccc(C(=O)/C=C/Nc2ccccn2)cc1", "inhibition": "73.9% (active)"},
      {"smiles": "O=C(NNC(=O)c1ccccc1O)c1ccccc1O", "inhibition": "62.2% (active)"},
      {"smiles": "COc1cc([N+](=O)[O-])ccc1NC(=S)N1CCN(c2ccccn2)CC1", "inhibition": "-10.7% (inactive)"},
      {"smiles": "Cc1ccc2nc(-c3ccc(Br)cc3)cn2c1", "inhibition": "40% (inactive)"},
      {"smiles": "COc1cc(OC)cc(C(=O)N[C@H](C(=O)Nc2nc3ccccc3[nH]2)C(C)C)c1", "inhibition": "44.9% (inactive)"},
      {"smiles": "Oc1ccc(N2CCN(C(=S)NCc3ccccc3)CC2)cc1", "inhibition": "-21.4% (inactive)"},
      {"smiles": "CCOc1cc(NS(=O)(=O)c2ccc(OC)cc2)c(OCC)cc1NC(C)=O", "inhibition": "-19.5% (inactive)"},
      {"smiles": "CCCCNS(=O)(=O)CCNCc1ccccc1OC", "inhibition": "-14.3% (inactive)"},
      {"smiles": "Cc1cc(Nc2ccccc2)n(C(=O)c2ccc(N)cc2)n1", "inhibition": "12% (inactive)"},
      {"smiles": "COc1ccc(OC)c(Cc2cnc3nc(N)nc(N)c3c2C)c1", "inhibition": "-3.64% (inactive)"},
      {"smiles": "CN(CCO)c1ccc(/C=N/Nc2nncc3ccccc23)cc1", "inhibition": "72.6% (active)"},
      {"smiles": "O=C(CN1C(=O)c2ccccc2S1(=O)=O)N1CCc2ccccc21", "inhibition": "80% (active)"},
      {"smiles": "COC1C(O)C(C)OC(OC2CCC3(C=O)C(CCC4C3CCC3(C)C(C5=CC(=O)OC5)CCC43O)C2)C1O", "note": "(stereo unspecified)", "inhibition": "91.9% (active)"},
      {"smiles": "COc1ccc(C2=Nn3c(nnc3-c3ccccc3OC)SC2)cc1OC1CCCC1", "inhibition": "79.2% (active)"},
      {"smiles": "Cc1ccc(-c2cccc([C@H]3[C@@H]4C=CC[C@@H](C)[C@@H]4C(=O)N3Cc3ccccc3)c2)cc1", "inhibition": "-13.7% (inactive)"},
      {"smiles": "COc1ccccc1N1CCN(C(=O)c2cc(=O)c3cc(C)cc(C)c3o2)CC1", "inhibition": "91.6% (active)"},
      {"smiles": "OCC1(Cc2ccccc2)CCN(Cc2cc3ccccc3o2)CC1", "inhibition": "-6.23% (inactive)"},
      {"smiles": "O=C1/C(=C\\c2ccc([N+](=O)[O-])cc2)CS(=O)(=O)C/C1=C/c1ccc([N+](=O)[O-])cc1", "inhibition": "85.3% (active)"},
      {"smiles": "Cc1ccc(CCC(=O)Nc2ncc(Cc3cc(Cl)ccc3Cl)s2)o1", "inhibition": "89.3% (active)"},
      {"smiles": "CC(=O)OC1C2(CC3N4C(=O)C5(CO)SSC4(CC31O)C(=O)N5C)OC(C)C(C)(C)C2=O", "note": "(stereo unspecified)", "inhibition": "98.2% (active)"},
      {"smiles": "O=C(Nc1ccc2c(c1)OCCO2)C1CCCC1", "inhibition": "33.2% (inactive)"},
      {"smiles": "O=C1[C@@H](c2ccccc2)[C@@H](c2ccccc2)N1c1cccnc1", "inhibition": "-4.06% (inactive)"},
      {"smiles": "Cc1ccc(S(=O)(=O)Nc2nc3ccccc3s2)cc1[N+](=O)[O-]", "inhibition": "79.1% (active)"},
      {"smiles": "CCC(C)Cn1c(O)cc2nn(-c3nc4ccccc4s3)c(=O)c-2c1C", "note": "(stereo unspecified)", "inhibition": "89.8% (active)"},
      {"smiles": "Clc1ccc2nc(-c3ccccc3)nc(C(Cl)Cl)c2c1", "inhibition": "89.1% (active)"},
      {"smiles": "CN(c1ccc2nc3ccccc3c(=O)n2n1)C1CCCCC1", "inhibition": "86.2% (active)"},
      {"smiles": "COc1cc(SC)ccc1C(=O)Nc1nc(C)cs1", "inhibition": "79% (active)"},
      {"smiles": "Nc1ccc(OCC(O)C[n+]2ccc(CCS(=O)(=O)[O-])cc2)cc1", "note": "(stereo unspecified)", "inhibition": "-71.6% (inactive)"},
      {"smiles": "CC1Cc2ccccc2N1C(=O)c1cc2sccc2n1Cc1ccccc1", "note": "(stereo unspecified)", "inhibition": "-33.3% (inactive)"},
      {"smiles": "COc1cccc2c1C(=O)c1c(O)c3c(c(O)c1C2=O)CC(O)(C(C)=NNC(=O)c1ccc(Cl)c(Cl)c1)CC3OC1CC(N)C(O)C(C)O1", "note": "(stereo unspecified)", "inhibition": "82.4% (active)"},
      {"smiles": "CC12CCC3C(CCC4CC(=O)CCC43C)C1CC(=NO)C2=O", "note": "(stereo unspecified)", "inhibition": "0.372% (inactive)"},
      {"smiles": "COC(=O)Cc1[nH]n(-c2nc3ccccc3s2)c(=O)c1C(C)=Nc1ccc(OC)cc1", "inhibition": "80.6% (active)"},
      {"smiles": "O=C(CSc1ncnc2sccc12)N1CCN(C(=O)c2cccs2)CC1", "inhibition": "9.5% (inactive)"},
      {"smiles": "CCCOC(=O)c1[nH]c2c(c1C)C(=O)CC(c1cccs1)C2", "note": "(stereo unspecified)", "inhibition": "88.2% (active)"}
    ]}
  ]
}
